Source: PubChem BioAssay (National Center for Advancing Translational Sciences (NCATS))
NPSR antag: blocks cAMP signaling of the human neuropeptide S receptor. CHO-NPSR cells, cAMP TR-FRET, antagonist mode. Potency, µM (top dose mostly 38.3 µM), actives largely listed as inhibitors. 220,000 compounds, 1% hits; also: nearly all actives have a fitted effect of over 50% in size
B2AR arrestin: recruits beta-arrestin to the human beta2-adrenergic receptor; AID 492947; P07550; Potency, µM (top dose mostly 46.1 µM), hits mostly activators; 330,000 compounds, 0.02% hits; beta-arrestin recruitment to beta2AR, cell-based reporter; also: nearly all actives have a fitted effect of over 65% in size
RORgamma inh: ROR gamma (mouse) transcription inhibition. Potency, µM (titrated, usually from 53.6 µM), actives largely listed as inhibitors. 310,000 compounds, 5.4% hits. P51450. AID 2551. Drosophila S2 Gal4-RORgamma UAS-luciferase reporter, 20 h; also: nearly all actives have a fitted effect of over 60% in size
Target sequence (P51450 whole entry, looked up, the tested form may be a part): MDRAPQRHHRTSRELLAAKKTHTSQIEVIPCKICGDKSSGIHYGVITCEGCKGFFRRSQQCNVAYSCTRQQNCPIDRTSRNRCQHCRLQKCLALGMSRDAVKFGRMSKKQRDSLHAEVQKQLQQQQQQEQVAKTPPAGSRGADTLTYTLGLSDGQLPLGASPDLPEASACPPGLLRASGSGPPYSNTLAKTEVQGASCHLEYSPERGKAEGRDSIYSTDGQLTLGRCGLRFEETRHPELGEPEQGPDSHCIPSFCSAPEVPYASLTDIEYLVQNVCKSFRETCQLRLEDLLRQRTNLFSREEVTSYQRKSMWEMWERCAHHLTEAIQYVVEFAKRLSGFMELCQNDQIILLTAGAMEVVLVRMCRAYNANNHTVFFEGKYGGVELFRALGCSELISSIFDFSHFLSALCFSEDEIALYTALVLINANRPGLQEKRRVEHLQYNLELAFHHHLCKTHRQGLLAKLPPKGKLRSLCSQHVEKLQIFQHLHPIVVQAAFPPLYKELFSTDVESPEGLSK
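Compounds are pin-transferred onto Drosophila Schneider cells expressing a copper-inducible Gal4–ROR gamma transactivation domain fusion. After 1 hr, copper sulfate is added to 700 uM final; luciferase is read 20 hr later.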
VP16 counter: Gal4-VP16 reporter inhibition counter-screen; Potency, µM (top dose mostly 53.6 µM), hits mostly inhibitors; 310,000 compounds, 3.5% hits; Drosophila S2 Gal4-VP16 UAS-luciferase, luminescence, 20 h;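 also: Gal4-VP16 expression switched on by copper sulfate through the metallothionein promoter; nearly all actives have a fitted effect of over 50% in size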
Hits are given with their value; [ ] = dose if it differs, or a comment. A selection: hits, their analogues and other compounds. The true share with any hit is near 5.7%. Calls follow the shape of the dose curve; as a rule, active = well fitted curve in the direction sought with a large enough effect; inconclusive = small, poorly fitted or top-dose-only effect, or another doubt; inactive = no such curve, though single readings can be large; an effect the other way counts as inactive or inconclusive.

Results for Cn1cc(-c2nc3cnc(N4CCNCC4)nc3n(C)c2=O)c2ccccc21 ?
RORgamma inh: 10µM; VP16 counter: 11µM

What do the screens show for `Cc1nn2c(NCc3ccccn3)cc(C(C)(C)C)nc2c1-c1ccccc1`?
NPSR antag: inactive; B2AR arrestin: inactive; RORgamma inh: 0.25µM; VP16 counter: 2.2µM

How did O=C1C(C2=NC(C(=O)O)C3C(=O)N(c4ccccc4)C(=O)C23)=C(O)c2ccccc21 (stereo not given) do in these assays?
NPSR antag: inactive; B2AR arrestin: inactive; RORgamma inh: 11µM; VP16 counter: 13µM

Results for Cc1ccc(-c2cc(C(=O)NCc3ccccn3)c3ccccc3n2)cc1C ?
NPSR antag: inactive; B2AR arrestin: inactive; RORgamma inh: inconclusive; VP16 counter: inactive

Results for CC(=O)c1c(N2CCN(c3cccc(Cl)c3)CC2)nc(=S)n(-c2ccccc2)c1C ?
NPSR antag: inactive; B2AR arrestin: inactive; RORgamma inh: 20µM; VP16 counter: inconclusive

What do the screens show for `CC(C)NC(=S)N/N=C/c1sc(N2CCCCC2)nc1-c1cccs1`?
NPSR antag: inactive; B2AR arrestin: inactive; RORgamma inh: 1.4µM; VP16 counter: inconclusive

How did CC(/C=C/c1ccc(N(C)C)cc1)=N\N=C1\NC(=O)CC(C(=O)Nc2ccccc2)S1 (stereo not given) do in these assays?
NPSR antag: inactive; B2AR arrestin: inactive; RORgamma inh: 2.24µM; VP16 counter: 3.55µM

What do the screens show for `Cc1cc(C(=O)COC(=O)c2ccc[nH]c2=O)c(C)n1-c1ccc(Br)cc1`?
NPSR antag: inactive; B2AR arrestin: inactive; RORgamma inh: inactive; VP16 counter: 0.398µM

Results for Cc1cc(C)n(-c2nc(N(c3ccccc3)c3ccccc3)nc(-n3nc(C)cc3C)n2)n1 ?
NPSR antag: 13µM; B2AR arrestin: inactive; RORgamma inh: 5.6µM; VP16 counter: 5.6µM

How did CC1CCCCC1NC(=S)NC(=O)c1cccs1 (stereo not given) do in these assays?
NPSR antag: inactive; B2AR arrestin: inactive; RORgamma inh: 1.6µM; VP16 counter: 13µM

How did CCOC(=O)C(C(=O)OCC)N(Cc1cc(OC)ccc1OC)C(=O)C1CC(CO[Si](C)(C)C(C)(C)C)=CN1C(=O)OC(C)(C)C (stereo not given) do in these assays?
RORgamma inh: inactive; VP16 counter: inactive

How did CSc1ccc(/C=C(/NC(=O)c2ccccc2)C(=O)NCCN2CCOCC2)cc1 do in these assays?
B2AR arrestin: inactive; RORgamma inh: inactive; VP16 counter: inactive

How did COc1ccc(-c2nc(-c3ccccc3)oc2Nc2c(C)cccc2C)cc1 do in these assays?
RORgamma inh: inactive; VP16 counter: inactive

How did COC(=O)C1(C(=O)OC)CC2=CCC3C(=O)N(c4ccccc4)C(=O)C3C2Cc2ccccc2[C@@H]1C[N+](=O)[O-] (stereo not given in full) do in these assays?
RORgamma inh: inactive; VP16 counter: inactive

What do the screens show for `C/C(CC(=O)Nc1cc(C)ccn1)=N\NC(=O)c1cccc(C)c1`?
NPSR antag: inactive; B2AR arrestin: inactive; RORgamma inh: 11µM; VP16 counter: inactive

Results for CCOc1ccc(-c2cn(-c3ccccc3OC)c(=S)[nH]2)cc1 ?
B2AR arrestin: inactive; RORgamma inh: 3.5µM; VP16 counter: 8.9µM

Results for CC(=O)C1=C(C)NC(SCC(=O)c2ccc(Cl)cc2Cl)=C(C#N)C1c1ccco1 (stereo not given) ?
NPSR antag: inactive; B2AR arrestin: inactive; RORgamma inh: inconclusive; VP16 counter: 4.5µM

What do the screens show for `Cn1c(N)c(C(=O)CSc2nnc(NC3CCCCC3)s2)c(=O)n(C)c1=O`?
B2AR arrestin: inactive

What do the screens show for `Cn1ncc(Cl)c1C(=O)Nc1nc2ccc(Cl)cc2s1`?
NPSR antag: inactive; B2AR arrestin: inactive; RORgamma inh: 11.2µM; VP16 counter: inconclusive

What do the screens show for `CC(C)NC(=O)N1CCC2(CC1)CCN(C(=O)c1ccncc1)CC2`?
RORgamma inh: inactive; VP16 counter: inactive

What do the screens show for `O=c1c(O)c(-c2ccccc2)oc2ccccc12`?
RORgamma inh: 3.98µM; VP16 counter: 7.08µM

Results for Cc1ccc(C(=O)N/N=C\c2ccc(-c3ccc(Cl)cc3)o2)cn1 ?
NPSR antag: inactive; B2AR arrestin: inactive; RORgamma inh: 2.5µM; VP16 counter: 10µM

How did O=C(O)/C=C/C(=O)c1ccc2c(c1)NC(=O)CO2 do in these assays?
NPSR antag: inactive; B2AR arrestin: inactive; RORgamma inh: inactive; VP16 counter: inactive

How did COc1ccc(-c2cc3nc4n(c(=O)c3s2)CCCCC4)cc1 do in these assays?
NPSR antag: inactive; B2AR arrestin: inactive; RORgamma inh: inactive; VP16 counter: inactive

Results for COc1cc(C(=O)Nc2ccc(OCC(=O)N3CCOCC3)cc2C)cc(OC)c1OC ?
B2AR arrestin: inactive; RORgamma inh: inactive; VP16 counter: inactive

How did C=CCn1c(NS(=O)(=O)c2ccccc2)c(S(=O)(=O)c2ccc(C)cc2)c2nc3ccccc3nc21 do in these assays?
NPSR antag: inactive; B2AR arrestin: inactive; RORgamma inh: 16µM; VP16 counter: 25µM

How did O=C(O)c1cccc(NC(=S)NC(NC(=O)c2cccc([N+](=O)[O-])c2)C(Cl)(Cl)Cl)c1 (stereo not given) do in these assays?
NPSR antag: inactive; B2AR arrestin: inactive; RORgamma inh: inactive; VP16 counter: inactive

Results for CCOC(=O)OCC1OC(c2ccccc2)C=CC1OC(=O)OCC (stereo not given) ?
RORgamma inh: inactive[10 µM]; VP16 counter: inactive[10 µM]

What do the screens show for `COc1cccc(C(C)NC(=S)NCc2ccc(F)cc2)c1` (stereo not given)?
B2AR arrestin: inactive; RORgamma inh: 5µM; VP16 counter: 8.9µM

How did S=C1SCN(Cc2ccccc2)CN1Cc1ccccc1 do in these assays?
B2AR arrestin: inactive; RORgamma inh: inconclusive; VP16 counter: inconclusive

What do the screens show for `CC(=C/c1ccccc1)/C=N/n1c(-c2ccncc2)n[nH]c1=S`?
NPSR antag: inactive; B2AR arrestin: inactive; RORgamma inh: inconclusive; VP16 counter: inactive

What do the screens show for `Nc1nc2n(n1)C(c1cccs1)CC(c1ccc(F)cc1)N2` (stereo not given)?
NPSR antag: inactive; B2AR arrestin: inactive; RORgamma inh: inactive; VP16 counter: inactive

How did Cc1cccc(/C=N/NC(=O)c2ccc(Br)cc2)c1 do in these assays?
NPSR antag: inactive; B2AR arrestin: inactive; RORgamma inh: 18µM; VP16 counter: inactive

Results for Cc1ccc(C2=NCN(c3ccc(C(=O)O)cc3)C(=S)N2)cc1 ?
NPSR antag: inactive; B2AR arrestin: inactive; RORgamma inh: inactive; VP16 counter: inactive

Results for CC[C@H](C)[C@H](NC(=O)[C@H](CC(=O)O)NC(=O)[C@H](CC(C)C)NC(=O)[C@H](Cc1cnc[nH]1)NC(=O)[C@H](C)NC(=O)[C@H](Cc1ccccc1)NC(=O)[C@H](Cc1ccc(O)cc1)NC(=O)[C@@H](NC(=O)[C@H](C)NC(=O)[C@H](CCC(=O)O)NC(=O)[C@H](CCCCN)NC(=O)[C@H](CC(=O)O)NC(=O)[C@H](CCSC)NC(=O)[C@H](CC(C)C)NC(C)=O)C(C)C)C(=O)N[C@H](C(=O)N[C@@H](Cc1c[nH]c2ccccc12)C(=O)O)[C@@H](C)CC ?
RORgamma inh: inactive; VP16 counter: inactive

How did Cc1cc(=O)[nH]c(SCCCOc2ccccc2Cl)n1 do in these assays?
NPSR antag: inactive; B2AR arrestin: inactive; RORgamma inh: inactive; VP16 counter: inconclusive

Results for Cc1cc(/C=N/NC(=O)C(O)(c2ccccc2)c2ccccc2)c(C)n1-c1ccccc1 ?
NPSR antag: inconclusive; B2AR arrestin: inactive; RORgamma inh: 11µM; VP16 counter: inconclusive

Results for O=C(CSc1nnc(-c2ccccc2F)o1)N1CCNC1=O ?
B2AR arrestin: inactive

Results for Fc1cccc(/C=N/NC(=S)Nc2ccccc2Cl)c1 ?
NPSR antag: inactive; B2AR arrestin: inactive; RORgamma inh: 0.71µM; VP16 counter: 1µM
